Bioassay records: PubChem BioAssay, National Center for Advancing Translational Sciences (NCATS)
The list is not random: actives were taken first. Their share in the collection is about 12%.
BAZ2B block: qHTS Assay for Inhibitors of BAZ2B | Bromodomain adjacent to zinc finger domain protein 2B (Homo sapiens), Q9UIF8 | AlphaScreen BAZ2B-H3K14Ac peptide displacement | Potency, µM (titrated, usually from 114 µM), actives largely listed as inhibitors | actives 4.4% (n = 360,000) | AID 504333, 2011; note: nearly all actives have a fitted effect of over 60% in size
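Inhibition is scored as reduced AlphaScreen emission. The BAZ2B/b-H3(5-23)K14Ac complex (50 nM each) in PBS pH 7.4, 0.01% Tween-20 meets compound (up to 110 uM) for 30 min at RT before bead addition.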
Sfp inh: qHTS Assay for Inhibitors of Bacillus subtilis Sfp phosphopantetheinyl transferase (PPTase) | 4'-phosphopantetheinyl transferase ffp (Bacillus subtilis), Q9F4F7 | Biochemical Sfp PPTase activity, qHTS | actives 3.5% (n = 310,000) | Potency, µM, most hits filed as inhibitors | AID 1490, 2009;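 note: the enzyme is Sfp with the accession as filed and its product quenches rhodamine fluorescence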
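Step 1, compound plus 15 nM Sfp-PPTase, 15 min, room temperature. Step 2, add rhodamine-CoA (5 uM) and BHQ-2-YbbR (12.5 uM). Step 3, read 525/598 nm fluorescence at 0 and 30 min.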
HP1b binding inh: HTS for Inhibitors of HP1-beta Chromodomain Interactions with Methylated Histone Tails. Chromobox protein homolog 1 (Homo sapiens), P83916. Potency, µM (highest dose often 114 µM), usual class: inhibitors. actives 0.56% (n = 390,000). AID 540317, 2011. AlphaScreen HP1-beta / biotin-H3K9me3 peptide binding; note: nearly all actives have a fitted effect of over 70% in size
Target sequence (P83916 whole entry, looked up): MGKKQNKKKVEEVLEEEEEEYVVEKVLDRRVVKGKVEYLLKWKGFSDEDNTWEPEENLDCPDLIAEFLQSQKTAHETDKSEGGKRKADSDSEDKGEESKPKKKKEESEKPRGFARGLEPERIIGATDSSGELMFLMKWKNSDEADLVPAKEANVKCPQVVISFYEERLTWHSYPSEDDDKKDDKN
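AlphaScreen: HP1-beta (50 nM) preformed 30 min with biotin-H3(1-18)K9me3 peptide (50 nM) in PBS pH 7.4, 0.01% Tween-20. Compound added for 30 min at RT, then streptavidin donor/nickel chelate acceptor beads (10 ug/mL) for 30 min.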
PLK1 PBD block: qHTS for Inhibitors of PLK1-PDB (polo-like kinase 1 - polo-box domain): Primary Screen; Serine/threonine-protein kinase PLK1 (Homo sapiens), P53350; Plk1 PBD binding of FITC phosphopeptide, fluorescence polarization; Potency, µM, actives largely listed as inhibitors; actives 2.8% (n = 360,000); note: series mostly up to about 57 µM; nearly all actives have a fitted effect of over 65% in size
JMJD2A Tudor: qHTS Assay for Inhibitors of JMJD2A-Tudor Domain. AlphaScreen JMJD2A-Tudor / H3K4me3 peptide binding. Potency, µM (highest dose often 114 µM), most hits filed as inhibitors. actives 4.4% (n = 390,000); note: nearly all actives have a fitted effect of over 50% in size
G9a inh: qHTS Assay for Inhibitors of Histone Lysine Methyltransferase G9a; Histone-lysine N-methyltransferase EHMT2 (Homo sapiens), Q96KQ7; G9a H3K9 monomethylation, AlphaScreen, 2 h; Potency, µM (doses to about 102 µM), hits mostly inhibitors; actives 8.8% (n = 350,000); AID 504332, 2011; note: nearly all actives have a fitted effect of over 75% in size
Target sequence (Q96KQ7 913-1193 limits assumed): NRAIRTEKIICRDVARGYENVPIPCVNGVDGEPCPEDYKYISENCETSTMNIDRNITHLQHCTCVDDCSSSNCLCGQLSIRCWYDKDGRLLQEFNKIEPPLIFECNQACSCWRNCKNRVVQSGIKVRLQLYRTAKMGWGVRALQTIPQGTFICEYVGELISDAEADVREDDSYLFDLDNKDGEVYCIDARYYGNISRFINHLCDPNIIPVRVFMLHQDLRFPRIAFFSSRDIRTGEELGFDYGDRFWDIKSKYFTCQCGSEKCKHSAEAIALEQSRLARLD
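G9a (20 nM) was preincubated 15 min with compound, then reacted 2 h at room temperature with 500 nM biotin-H3K9 peptide and 20 µM SAM. Monomethyl-H3K9 detected by AlphaScreen using anti-H3K9me1 antibody.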
Large screens that a line does not name were inactive; ! = not active in a repeat. Calls come from the whole dose curve; as a rule, active = well fitted curve in the direction sought with a large enough effect; inconclusive = small, poorly fitted or top-dose-only effect, or another doubt; inactive = no such curve, though single readings can be large; an effect the other way counts as inactive or inconclusive.

O=C1C[C@H](c2ccc3ccccc3c2)N1S(=O)(=O)c1ccccc1[N+](=O)[O-]	none (no result: BAZ2B block, PLK1 PBD block, G9a inh)
O=C(Nc1ccccc1C(=O)O)/C(=C/c1ccc([N+](=O)[O-])cc1)NC(=O)c1ccc(Br)o1	Sfp inh 7.9µM, G9a inh 45µM
CC1CCC2(CC1)NC(=O)N(CC(=O)Nc1cccc(S(=O)(=O)N3CCCCC3)c1)C2=O (centres undefined)	JMJD2A Tudor inconclusive (no result: BAZ2B block, Sfp inh, G9a inh)
COc1ccc(CCN2C(=O)c3oc4cc(C)cc(C)c4c(=O)c3C2c2ccc(F)cc2)cc1OC (centres undefined)	none (no result: Sfp inh, PLK1 PBD block)
N#C/C(=C(/O)CCl)c1nc(-c2ccccc2)cs1	BAZ2B block inconclusive, PLK1 PBD block inconclusive (no result: G9a inh)
Cc1ccc(NC(=O)Nc2cccs2)c(C)c1	G9a inh inconclusive (no result: Sfp inh, PLK1 PBD block)
O=C(NC1CC(=O)N(c2cccc(F)c2)C1)C(c1ccccc1)c1ccccc1 (centres undefined)	none (no result: Sfp inh, PLK1 PBD block)
CC(=O)Oc1cc(OC(C)=O)c2c(=O)cc(-c3ccc(OC(C)=O)c(OC(C)=O)c3)oc2c1	none (no result: BAZ2B block, HP1b binding inh, PLK1 PBD block, JMJD2A Tudor, G9a inh)
C[C@H]1CN([C@@H](C)CO)S(=O)(=O)c2ccc(Br)cc2O[C@H]1CN(C)C(=O)Cc1ccncc1	none (no result: BAZ2B block, Sfp inh, HP1b binding inh, JMJD2A Tudor, G9a inh)
COc1ccc2[nH]c(=O)c(CN(Cc3ccco3)Cc3nnnn3Cc3ccccc3)cc2c1	Sfp inh 56µM, G9a inh 50µM
OC(COc1cccc2ccccc12)CN1CCN(c2ccc(Cl)cc2)CC1 (centres undefined)	BAZ2B block inconclusive, JMJD2A Tudor inconclusive, G9a inh 45µM
C#CCCCCCCC#CCN(C)C	BAZ2B block inconclusive, HP1b binding inh inconclusive, JMJD2A Tudor 1.8µM, G9a inh 28µM
CC1CN(CCOCCOc2ccccc2-c2ccccc2)CC(C)O1 (centres undefined)	BAZ2B block 22µM, Sfp inh 45µM, HP1b binding inh inconclusive, JMJD2A Tudor 10µM, G9a inh 1.8µM
Cc1oc(-c2ccccc2)cc1C(N)=O	BAZ2B block inconclusive
COc1cc(CNCCCSc2nnnn2C)cc(Br)c1OC	none (no result: Sfp inh, PLK1 PBD block)
Nc1cccc2cc(S(=O)(=O)O)ccc12	PLK1 PBD block inconclusive, JMJD2A Tudor 50.1µM (no result: BAZ2B block, Sfp inh, G9a inh)
O=S(=O)(NCc1nnc2ccccn12)c1ccc(Cl)cc1	none (no result: Sfp inh)
CC(C)NC(=S)NNc1nc2ccccc2s1	Sfp inh 2.5µM, HP1b binding inh 50µM, PLK1 PBD block inconclusive, JMJD2A Tudor 45µM, G9a inh 2.2µM
O=C(c1ccc(Cl)cc1)c1cn(Cc2ccccc2)c2cc3c(cc2c1=O)OCCO3	none (no result: Sfp inh, PLK1 PBD block)
CCCS(=O)(=O)c1c(S(=O)(=O)CCC)c2c(N)cccn2c1C(=O)OC	BAZ2B block inconclusive, Sfp inh 28.2µM (no result: G9a inh)
N=C1C(c2ccccc2)=C(O)CN1c1cccc(O)c1	G9a inh inconclusive
CC(=O)Nc1ccc(C(=O)Cn2c3[n+](c4c(F)c(F)ccc42)CCCCC3)cc1	none
Brc1cccc(OCCSc2ncccn2)c1	PLK1 PBD block 13µM, JMJD2A Tudor inconclusive
CCN(C(=O)c1coc(=O)c(Br)c1)c1ccc2c(c1)OCO2	BAZ2B block 50µM, Sfp inh 45µM, JMJD2A Tudor 50µM, G9a inh 20µM
O=C(O)c1n[nH]c2c1CCCCC2	BAZ2B block 50.1µM, JMJD2A Tudor inconclusive, G9a inh 10µM
COc1ccc(-n2nc([N+](=O)[O-])c(=NCCc3ccc(Cl)cc3)n2O)cc1	none
COC(=O)CSc1nc2c(c(-c3ccco3)c1C#N)CCCC2	BAZ2B block 28µM, Sfp inh 35µM, PLK1 PBD block 27µM, G9a inh 2.2µM
COC(CN(C)C(=O)C1CCC(CNS(=O)(=O)c2ccc(C)cc2)CC1)OC (centres undefined)	PLK1 PBD block 21µM
O=C(CCS(=O)(=O)c1cccc2nonc12)Nc1ccc(Br)cc1	PLK1 PBD block inconclusive, JMJD2A Tudor 79.4µM!
COc1ccc(C(=O)COC(=O)Cn2nnc3ccccc32)cc1Br	none
Cc1ccccc1NC(=O)Nc1cccs1	Sfp inh 22.4µM, G9a inh inconclusive
C/C(=N\Nc1ccccc1)c1cc2ccccc2oc1=O	JMJD2A Tudor inconclusive, G9a inh 35µM
